KCNQ2 inh – blocks the rat KCNQ2 potassium channel. O88943. actives 1.1% (n = 310,000). CHO-K1 KCNQ2, FluxOR thallium flux, 20 min; active compounds read low. AID 2156. B-score at 10 µM;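 active = fluorescence ratio B-score at most minus 3 library SDs, with starting brightness B-score within 2 library SDs, cut at about -5.5 in these data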
Target sequence (O88943 whole entry, looked up): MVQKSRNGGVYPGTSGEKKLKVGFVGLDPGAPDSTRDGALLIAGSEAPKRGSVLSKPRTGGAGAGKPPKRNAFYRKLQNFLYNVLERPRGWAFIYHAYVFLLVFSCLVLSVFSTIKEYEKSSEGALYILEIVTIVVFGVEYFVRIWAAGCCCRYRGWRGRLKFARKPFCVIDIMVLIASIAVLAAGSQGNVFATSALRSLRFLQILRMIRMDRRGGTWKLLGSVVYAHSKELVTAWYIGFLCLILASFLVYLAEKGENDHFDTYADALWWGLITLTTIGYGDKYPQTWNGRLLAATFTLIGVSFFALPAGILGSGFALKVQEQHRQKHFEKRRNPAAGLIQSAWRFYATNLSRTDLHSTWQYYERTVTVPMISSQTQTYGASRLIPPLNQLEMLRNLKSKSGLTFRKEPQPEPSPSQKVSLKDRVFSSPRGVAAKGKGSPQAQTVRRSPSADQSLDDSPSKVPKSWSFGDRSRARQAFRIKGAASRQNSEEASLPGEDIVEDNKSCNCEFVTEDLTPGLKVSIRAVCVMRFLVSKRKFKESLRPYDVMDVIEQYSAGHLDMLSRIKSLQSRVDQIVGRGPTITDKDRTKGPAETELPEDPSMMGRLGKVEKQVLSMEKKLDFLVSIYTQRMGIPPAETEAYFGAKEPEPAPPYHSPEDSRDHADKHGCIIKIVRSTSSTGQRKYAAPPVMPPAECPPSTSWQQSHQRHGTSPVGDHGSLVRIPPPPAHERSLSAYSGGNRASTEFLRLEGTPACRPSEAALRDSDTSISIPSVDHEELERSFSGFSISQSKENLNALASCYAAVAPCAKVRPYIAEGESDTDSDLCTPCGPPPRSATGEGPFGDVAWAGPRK
KCNQ2 enhance – KCNQ2 (rat) channel potentiation; O88943; CHO-K1 KCNQ2, FluxOR thallium flux fluorescence; active compounds read high; B-score at 10 µM; actives 0.54% (n = 310,000); AID 2239;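 active = fluorescence ratio B-score at least 3 SD of library B-scores, with initial fluorescence B-score within 3 of them, cut at about 5.3 in these data; same plate scores as AID 2156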;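 note: B-score of peak minus minimum over baseline fluorescence ratio after K+ and Tl+ stimulus; positive B-score means potentiation of KCNQ2 with more thallium influx and brighter signal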
Kir21 confirm – confirmation of mouse Kir2.1 potassium channel inhibitors. shares compounds with KCNQ2 enhance. actives 41% (n = 2,300). Tl flux remaining, % of negative control (active compounds read low), % at 10 µM. Kir2.1-expressing cells, FluxOR thallium flux fluorescence; active compounds read low;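 active = Primary-screen hit whose thallium flux fell at least 3 control SD below untreated wells in both duplicates, with normal baseline fluorescence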;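 note: 0% = blank wells without stimulus and 100% = stimulated no-compound controls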
HEK293 ctr – counter-screen for Kir2.1 inhibitors: effect in parental HEK293 cells | AID 2105 | actives 19% (n = 2,300) | FluxOR signal as % of negative control (100 = no effect), % at 10 µM | shares compounds with KCNQ2 enhance | FluxOR thallium flux fluorescence; 0% = unstimulated blank wells;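 active = dye signal at least 3 control SD above or below untreated wells in both duplicates, raw fluorescence within 3, either direction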;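 note: percent is based on the flux ratio of peak minus minimum fluorescence over baseline F0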
CHO-K1 Tl ctr – alters thallium flux in parental CHO-K1 cells, KCNQ2 counter-screen; shares compounds with KCNQ2 enhance; FluxOR thallium flux fluorescence; zero = vehicle mean+3SD, 100% = vehicle-minus-blank window; activity increase over 3SD of controls, % at 10 µM; actives 43% (n = 1,200);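 active = signal rise of at least 3 SD above the untreated control mean, in both duplicate wells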;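 note: counter screen of KCNQ2 potentiator hits so any rise reflects channel-independent effects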
KCNQ1 pot spec – human KCNQ1 counter-target activity of KCNQ2 potentiators; shares compounds with KCNQ2 enhance; CHO KCNQ1 stable, FluxOR thallium flux fluorescence; beyond 3SD, as % of vehicle-control signal; activation over 3SD threshold, % at 10 µM; actives 28% (n = 1,200); AID 2283;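 active = fluorescence ratio rise of at least 3 SD of vehicle wells above their mean, in both replicate wells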;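 note: 0% = vehicle mean plus 3 SD and 100% = vehicle minus unstimulated blank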
KCNQ2 pot confirm – confirmation of rat KCNQ2 potassium channel potentiators; CHO-KCNQ2 cells, FluxOR thallium flux fluorescence; shares compounds with KCNQ2 enhance; AID 2287; actives 68% (n = 1,200); potentiation, less the hit threshold, % at 10 µM;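 active = fluorescence ratio rising 3 SD or more over the vehicle control mean in both replicates, plus primary screen hit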;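 note: peak minus minimum thallium fluorescence divided by baseline after K/Tl stimulus; 0% = vehicle mean plus 3 SD and 100% = vehicle minus unstimulated blank difference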
Kir2-1 sel – mouse Kir2.1 off-target activity of KCNQ2 potentiators; shares compounds with KCNQ2 enhance; HEK293 Kir2.1, FluxOR thallium flux fluorescence; activity over 3SD threshold, % at 10 µM; actives 2% (n = 1,200); AID 2345;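 active = fluorescence ratio rise of at least 3 SD above the vehicle-control mean, seen in both replicates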;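 note: 0% = vehicle mean plus 3 SD and 100% = vehicle minus no-stimulus blank window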
KCNQ2 W236L pot – rat KCNQ2 W236L mutant potentiation by KCNQ2 potentiators. shares compounds with KCNQ2 enhance. CHO KCNQ2-W236L, automated patch clamp current. current increase over 3SD of negative controls (%), active compounds read high, % at 25 µM. actives 10% (n = 940). AID 2558;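 active = current increase at least 3 SD of the untreated controls above them in both duplicate recordings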
Starred values were filed as active, the others as inactive; i = inactive; / = no result given. An excerpt weighted towards active compounds, which were near 1.6% of everything screened.

SMILES	KCNQ2 inh	KCNQ2 enhance	Kir21 confirm	HEK293 ctr	others
COc1ccccc1-c1nnc(Nc2nc3c(OC)cccc3s2)o1	i	/	/	/
CCC(C)N(C(=O)c1csnn1)C(C(=O)NC1CCCC1)c1ccccc1F (configuration not stated)	i	/	/	/
COC(=O)C(Cc1ccccc1)P(=O)(c1ccccc1)c1ccccc1 (configuration not stated)	i	0.59	/	/
CN(C)c1ccc(NC(=O)Cc2ccccc2)c2ccccc12	i	5.29*	i	i	CHO-K1 Tl ctr=-3.7;KCNQ1 pot spec=-30.6;KCNQ2 pot confirm=10.0*;Kir2-1 sel=-22.7;KCNQ2 W236L pot=i
CCOc1cc(N2CCOCC2)c(OCC)cc1NC(=O)COC(=O)CCOc1ccc(C(C)(C)C)cc1	i	10.6*	i	i	CHO-K1 Tl ctr=3.1*;KCNQ1 pot spec=-23.5;KCNQ2 pot confirm=-11.8;Kir2-1 sel=-13.9;KCNQ2 W236L pot=i
COc1ccc(/C=C(\NC(=O)c2ccc(C)cc2)C(=O)NCCCn2ccnc2)cc1OC	i	/	/	/
Cc1ccc2nc(-c3cccc(Br)c3)cc(C(=O)NCC3CCCO3)c2c1 (configuration not stated)	i	/	/	/
CC1CCN(CCCN2C(=O)C3C(C(=O)Nc4ccc(Cl)cc4)C4C=CC3(O4)C2C(=O)NC2CCCCC2)CC1 (configuration not stated)	i	1.19	/	/
CCc1cc2c(CN3CCN(Cc4ccccc4)CC3)cc(=O)oc2cc1O	i	0.07	74.0%*	i
Cc1c(-c2ccccc2)sc2nc[nH]c(=S)c12	i	10.1*	i	i	CHO-K1 Tl ctr=-14.4;KCNQ1 pot spec=-10.0;KCNQ2 pot confirm=6.5*;Kir2-1 sel=-41.2;KCNQ2 W236L pot=i
COc1cc(C(=O)OCC(=O)N2CC(C)OC(C)C2)cc(OC)c1OC (configuration not stated)	i	0.57	/	/
CN(C)CCc1cc2c(c3c1ccc1ccccc13)OCO2	i	/	16.0%*	i
CCCc1ccc(C(C)NC(=S)NC2CCCCC2)cc1 (configuration not stated)	i	22.5*	i	i	CHO-K1 Tl ctr=-14.6;KCNQ1 pot spec=0.9*;KCNQ2 pot confirm=39.2*;Kir2-1 sel=-33.2;KCNQ2 W236L pot=i
O=c1cc2c(nn1Cc1c(Cl)cccc1Cl)-c1ccccc1CC2	i	1.58	/	/
Cc1cccc(-n2c(=S)[nH]c3sc4c(c3c2=O)CCc2ccccc2-4)c1	i	5.61*	i	195.5%*	CHO-K1 Tl ctr=-10.8;KCNQ1 pot spec=-25.5;KCNQ2 pot confirm=-10.4;Kir2-1 sel=-25.4;KCNQ2 W236L pot=i
O=C(NCCc1ccc(F)cc1)C(=O)Nc1cc2c3c(c1)CC(=O)N3CCC2	i	/	/	/
Cc1ccc(C)c(S(=O)(=O)N2CCCOC2CNC(=O)C(=O)NCc2ccncc2)c1 (configuration not stated)	i	0.03	/	/
CCC(C(=O)NCCCN(CC)Cc1ccccc1)n1nc(C)c2sc3ccccc3c2c1=O (configuration not stated)	i	/	47.0%*	64.5%*
CCc1nc(SCC(=O)NC2CCCC2)c2c(=O)n(C)c(=O)n(C)c2n1	i	/	/	/
Cc1ccccc1NS(=O)(=O)c1ccc2oc(=O)ccc2c1	i	/	/	/
CCN1C(C(=O)Nc2cc(C)on2)=C(O)c2ccccc2S1(=O)=O	i	1.68	/	/
Cc1nc2c(cc1N)nc(C)n2Cc1ccccc1	i	0.9	/	/
CCOC(=O)c1c(O)cc(C)[nH]c1=O	i	0.39	/	/
COC(=O)c1cccc(CSc2nnc(-c3ccco3)n2-c2ccccc2)c1	i	/	58.0%*	68.0%*
COc1cccc(Nc2nc(NCCO)c3ccccc3n2)c1	i	/	/	/
SMILES	KCNQ2 inh	KCNQ2 enhance	Kir21 confirm	HEK293 ctr	others
Cc1onc(-c2ccccc2Cl)c1C(=O)OCC(=O)Nc1ccc2c(c1)OCO2	i	8.03*	i	i	CHO-K1 Tl ctr=3.4*;KCNQ1 pot spec=0.5*;KCNQ2 pot confirm=-14.1;Kir2-1 sel=-37.2;KCNQ2 W236L pot=i
CO/N=C(/CS(=O)c1ccc(Br)cc1)c1ccc(OC)cc1 (configuration not stated)	i	/	49.5%*	i
O=C(Nc1ccc2c(c1)OCCO2)c1cc2sccc2n1Cc1ccccc1	i	/	/	/
CC(C)c1cc(=O)[nH]c(N2CCN(Cc3ccc4c(c3)OCO4)CC2)n1	i	0.84	/	/
Cc1cc(C)c(C)c(S(=O)(=O)NCC(=O)Nc2ccccc2F)c1C	i	/	66.0%*	i
CCCOc1ccc(-c2c(=O)n(O)c3ccccc3[n+]2[O-])cc1	i	2.7	/	/
COc1ccccc1C(=O)Nc1ccccc1N1CCOCC1	i	/	/	/
O=C(NN=C(Cc1ccccc1)Cc1ccccc1)c1ccccc1O	i	1.4	/	/
Cc1ccc(C)c(S(=O)(=O)Nc2ccccc2C(=O)Nc2ccc(S(=O)(=O)Nc3ncccn3)cc2)c1	i	0.17	/	/
O=[N+]([O-])c1cccnc1SCc1ccccc1	i	0.01	/	/
O=C(c1sc2cccc(Cl)c2c1Cl)N1CCN(CCc2ccccn2)CC1	i	0.71	/	/
O=C(NC1CCSc2ccccc21)c1cc([N+](=O)[O-])ccc1N1CCOCC1 (configuration not stated)	i	/	/	/
Cc1ccc(C(=O)Nc2cccc(C(F)(F)F)c2)cc1NC(=O)c1csc(-c2ccncc2)n1	i	/	/	/
CC1=C(C)CC(C(=O)NCCc2ccc(F)cc2)C(C(=O)O)C1 (configuration not stated)	i	/	/	/
CC(=O)Nc1ccc(NC(=O)CSc2nc(N)c(NC(=O)c3ccccc3F)c(=O)[nH]2)cc1	i	/	/	/
CSc1cccc(NC(=O)CCNS(=O)(=O)c2ccc3[nH]c(=O)oc3c2)c1	i	/	/	/
CN(C)C(=O)c1cc(F)ccc1Sc1cc(Cl)ccc1Cl	i	/	47.0%*	i
O=C(Nc1cccc(F)c1)N1CCCCCC1	i	/	/	/
CC(NCc1cc(Br)ccc1OCC(=O)NCc1ccccc1)c1ccccc1 (configuration not stated)	i	/	43.0%*	i
c1ccc(C[n+]2c(-c3ccccc3)csc2Nc2ccccc2)cc1	i	/	/	/
CCOC(=O)c1cc(CC)sc1NC(=O)COC	i	/	/	/
CSc1nnc(C)c(=O)n1COC(=O)c1ccccc1	i	1.05	/	/

Bioassay records from PubChem BioAssay.
